# This excerpt belongs to a sample that is enriched for hits.
# KDM5B inh: KDM5B demethylase inhibition; Q9UGL1; KDM5B demethylase, FDH-coupled NADH fluorescence (FDH is formaldehyde dehydrogenase); Potency, µM (titrated, usually from 57.7 µM), hits mostly inhibitors; 220,000 compounds, 2.6% hits; active = well fitted inhibition curve with a large enough effect; note: 0% is about no effect; nearly all actives have a fitted effect of over 70% in size
# Target sequence (Q9UGL1 whole entry, looked up): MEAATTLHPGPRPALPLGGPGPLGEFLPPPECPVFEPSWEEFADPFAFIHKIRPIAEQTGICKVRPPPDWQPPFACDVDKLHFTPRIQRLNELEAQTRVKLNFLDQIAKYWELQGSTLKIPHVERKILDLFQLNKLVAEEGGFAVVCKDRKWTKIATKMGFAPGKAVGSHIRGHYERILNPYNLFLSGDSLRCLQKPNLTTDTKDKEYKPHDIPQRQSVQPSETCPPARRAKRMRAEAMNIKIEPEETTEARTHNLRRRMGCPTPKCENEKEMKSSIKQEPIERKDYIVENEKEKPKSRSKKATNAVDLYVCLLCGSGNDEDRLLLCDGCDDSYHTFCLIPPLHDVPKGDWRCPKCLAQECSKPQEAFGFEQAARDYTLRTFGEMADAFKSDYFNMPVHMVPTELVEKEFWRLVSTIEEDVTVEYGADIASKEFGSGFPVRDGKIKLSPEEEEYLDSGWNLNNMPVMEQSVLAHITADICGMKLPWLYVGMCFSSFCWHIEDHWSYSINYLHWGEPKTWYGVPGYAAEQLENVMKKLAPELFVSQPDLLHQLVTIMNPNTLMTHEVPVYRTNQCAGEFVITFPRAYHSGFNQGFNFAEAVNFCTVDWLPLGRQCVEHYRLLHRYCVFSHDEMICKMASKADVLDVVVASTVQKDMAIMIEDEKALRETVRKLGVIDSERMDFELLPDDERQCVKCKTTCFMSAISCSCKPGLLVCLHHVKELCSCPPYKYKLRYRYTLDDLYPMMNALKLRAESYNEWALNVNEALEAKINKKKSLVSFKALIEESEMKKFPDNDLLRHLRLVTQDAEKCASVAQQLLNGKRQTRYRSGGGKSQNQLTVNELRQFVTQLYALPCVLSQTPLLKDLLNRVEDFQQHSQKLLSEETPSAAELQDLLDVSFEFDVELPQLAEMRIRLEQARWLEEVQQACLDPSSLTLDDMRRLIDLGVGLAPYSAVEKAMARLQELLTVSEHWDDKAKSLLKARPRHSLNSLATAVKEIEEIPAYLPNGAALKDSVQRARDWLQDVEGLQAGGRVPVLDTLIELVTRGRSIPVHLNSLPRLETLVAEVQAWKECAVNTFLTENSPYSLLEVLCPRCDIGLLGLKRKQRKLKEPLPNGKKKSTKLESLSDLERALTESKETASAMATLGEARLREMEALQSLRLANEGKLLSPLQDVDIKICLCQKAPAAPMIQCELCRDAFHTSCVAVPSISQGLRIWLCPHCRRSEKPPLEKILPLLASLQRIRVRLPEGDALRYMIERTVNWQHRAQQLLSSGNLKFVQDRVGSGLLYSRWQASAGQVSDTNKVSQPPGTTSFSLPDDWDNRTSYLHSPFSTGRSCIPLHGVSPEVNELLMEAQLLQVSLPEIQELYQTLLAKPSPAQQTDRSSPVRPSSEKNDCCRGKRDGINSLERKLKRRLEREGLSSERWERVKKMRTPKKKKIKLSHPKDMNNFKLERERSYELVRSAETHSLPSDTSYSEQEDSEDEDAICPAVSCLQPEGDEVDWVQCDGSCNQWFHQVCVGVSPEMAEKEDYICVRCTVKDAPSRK
#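 Inhibition is measured as reduced NADH fluorescence generation from FDH coupling to formaldehyde release. Truncated KDM5BΔAP at 200 nM final acts on H3K4me3 peptide (12.5 µM in substrate mix) in pH 7.5 HEPES buffer with Tween-20, 30 min, room temperature.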
# The depositor's hits bear a star; i = inactive. Potency is the fitted concentration of half-maximal effect.
SMILES,KDM5B inh
Cc1ccccc1C(=O)N1C(C(=O)NCC(C)C)COC12CCN(C(=O)c1cccc(Cl)c1)CC2 (configuration not stated),i
CN1CCC(Nc2nccc3c(=O)cc(N(C)c4ccccc4)oc23)CC1,i
CC(C)C[C@@H]1N[C@H](C(=O)N2CCC(O)(c3ccccc3)CC2)Cc2cn(C)c3cccc1c23,i
CCc1ccc(NC(=O)CCn2cnc3onc(-c4ccccc4Cl)c3c2=O)cc1,i
CN1CCN(c2ccc(-c3cc4c(ccn4C)c(C(=O)NCCN4CCNC4=O)n3)cc2)CC1,i
COCC(=O)N[C@H]1CO[C@H]2[C@@H]1OC[C@@H]2Nc1nccc(-c2cccc(F)c2)n1,35.5µM*
COc1ccc(C2(C(=O)N3CCOCC3)CCOCC2)cc1,i
Cc1cccc(N2C(=O)CSC23CCN(C(=O)COc2ccccc2)CC3)c1,i
CC1=C[C@@H](CN2CCN(C)CC2)[C@H](C(C)C)C[C@H]1Cc1nnc(-c2ccccc2F)o1,i
Cc1ccc(S(=O)(=O)NCCn2nc(C)nc2C)cc1,i
COc1ccc(CN2Cc3[nH]nc(-c4ccc(C(=O)N5CCOCC5)cc4)c3CC2=O)cc1,i
CCn1cc(S(=O)(=O)NCC2CNCCOC2)cn1 (configuration not stated),i
Cc1cccc(OCC(=O)NCCCNC(=O)c2ccncc2)c1,i
O=C(Nc1cccc(-c2nc3ccccc3o2)c1)c1ccc2c(c1)OCO2,i
O=C(c1ccc(CC2CCNCC2)cc1)N1CCCC1,i
Cc1ccc2nc(-c3ccc(NC(=O)C4CC4)cc3)oc2c1,i
COCCn1ccc2c(C3=CCOCC3)nc(-c3cccc(O)c3)cc21,39.8µM*
O=C(Nc1cccc(F)c1)N1Cc2[nH]cnc2C[C@H]1c1nc(-c2ccc(F)c(Cl)c2)no1,i
Cc1ccc(NC(=O)N2CCN(C(=O)c3nsc4ccccc34)CC2)cc1C,i
COc1ccccc1-n1nc(-c2c(C)nc3scc(CC(=O)NCCC(C)C)n3c2=O)cc1C,28.2µM*
CCc1noc(-c2cccn3c(CNC(=O)C4CCC4)nnc23)n1,25.1µM*
CN1CCC2(C1)CN(CC1CCOCC1)c1ccc(C(=O)NCc3ccccc3)cc12 (configuration not stated),39.8µM*
O=C(COc1ncnc2c(Cl)cc(Cl)cc12)Nc1ccccc1F,i
COC(=O)CC(NC(=O)N1CCc2c(nc(-c3ccccc3)[nH]c2=O)C1)c1ccccc1 (configuration not stated),i
Cc1ccc(-c2cc(Nc3cccc(C)c3C)nc(C)n2)cc1,i
SMILES,KDM5B inh
O=C(c1ccc(-c2ncc3cnc(C4=CCOCC4)cn23)cc1)N1CCc2ccccc2C1,28.2µM*
O=C(NC1CC1)c1ccc2nnc(-c3ccc(Cl)cc3)n2c1,50.1µM*
COc1ccc(S(=O)(=O)N2CCC3(CC2)N=C(c2cccs2)C(=O)N3)cc1OC,i
Cc1oc2cc(OS(C)(=O)=O)ccc2c(=O)c1-c1ccc(Cl)cc1,i
COc1ccc(C(C(=O)O)N2CCC(C(=O)N3CCCC3)CC2)c(OC)c1 (configuration not stated),i
O=C(CCc1ncc(-c2ccc(Cl)cc2)o1)NCC1CCCO1 (configuration not stated),i
CC(=O)c1c(C)nn(C(C)CC(=O)N2CCc3c(nc(N)[nH]c3=O)C2)c1C (configuration not stated),i
Cn1c(C(=O)NCCNC(=O)c2ccccc2F)cc2ccccc21,i
COc1cccc(CC2(CO)CCCN(c3nnnn3-c3ccccc3)C2)c1 (configuration not stated),i
Cc1nn2c(c1-c1ccnn1C(C)C)N(Cc1ccc3c(c1)CCO3)CCC2,i
CCCCCCCCOC(=O)/C(C#N)=C/c1ccc(-c2ccccc2)o1,i
COCCNC(=O)c1ccc2nnc(-c3cncc(Cl)c3)n2c1,100µM*
Cc1[nH]c2ccc(F)cc2c1C(=O)CCl,i
CCn1cc(CN2CCCC(CNS(=O)(=O)c3ccc(OC)cc3)C2)cn1 (configuration not stated),i
O=C(c1nc(-c2ccc(Cl)cc2Cl)c2cnccn12)N1CCOCC1,79.4µM*
c1cncc(Nc2cc3c(cn2)CN(Cc2c[nH]c4ccccc24)CCN3)c1,i
COCCNC(=O)C1(C)CCc2cnc(NCc3ccccc3)nc21 (configuration not stated),35.5µM*
Cc1ccsc1C(=O)N[C@@H]1CN(c2ncccn2)C[C@H]1CN(C)C,31.6µM*
Cc1cccc(OCCn2c(Cl)nc3c2c(=O)n(C)c(=O)n3C)c1,i
CC1(C(=O)NCc2ccccc2)CN(Cc2ccccc2)Cc2ccc(N3CCOCC3)nc21 (configuration not stated),22.4µM*
O=C1NCCCCCCN(C(=O)Cc2ccccc2)[C@H]2C[C@H](c3nc(Cc4ccccc4)no3)C[C@@H]12,i
CCOc1ccc(C(=O)N2CCC3(CC2)CN(c2ncccn2)CC3CO)cc1 (configuration not stated),25.1µM*
COCCN1CCC2(C1)CN(C)c1ccc(C(=O)Nc3ccccc3)cc12 (configuration not stated),25.1µM*
CC1CCCCC1NC(=O)c1ccc(C#N)cc1 (configuration not stated),i
CCCCCCS(=O)(=O)CCO,i
SMILES,KDM5B inh
C=CCn1c(SCc2nc3ccccc3o2)nc2ccccc2c1=O,i
COCCN1CC(Cc2ccccc2C(=O)NC(C)C)CC1=O (configuration not stated),i
O=C(NCc1ccc(Cl)cc1)c1cc2cccnn2n1,31.6µM*
NS(=O)(=O)c1ccc(CNC(=O)Cn2nc3c(cc2=O)CCCC3)cc1,i
CS(=O)(=O)c1ccc(CN2CCOC[C@H]2c2ncc(-c3ccncc3)[nH]2)cc1,i
O=C(NCc1ccc(Cl)cc1)c1cnn2ncccc12,35.5µM*
O=C(NCCCn1cccn1)c1ccccc1OC1CCN(Cc2ccccn2)CC1,i
CCCNC(=O)NC(C)c1ccccn1 (configuration not stated),i
O=S(=O)(c1c(Cl)cccc1Cl)N1CCNCC1,i
CNC(=O)[C@@H](Cc1ccccc1)N1CCC[C@H]1C(=O)NC1CC1,i
Cc1ccc(-c2cc3c(=O)n(CC(=O)Nc4ccc(F)cc4C)ccn3n2)cc1,i
COc1cc(F)ccc1-c1ccnc2nc(C3CCCCC3)nn12,28.2µM*
COc1ccccc1CC(=O)N1CCC(Cc2nc(-c3ccc(F)cc3)no2)CC1,i
O=C(NCCc1ccccc1)c1cncc(Br)c1,i
Cc1ccc(SC(C)C(=O)NC2CCCCC2)cc1 (configuration not stated),i
CC(C)CCN1CCN(C(=O)c2cccc(C#N)c2)CC1,i
O=C(Nc1c(N2CCCC2)c2ccccc2oc1=O)C1CC1,i
Cc1nnc(-c2cc(-c3cccc(F)c3)ccn2)n1C1CCCCC1,i
COC(=O)c1cccc(NC(=O)N2CCc3[nH]cnc3C2c2ccc(F)c(Cl)c2)c1 (configuration not stated),i
COc1cccc(CN2CCC3(C2)NC(=O)c2ccccc2O3)c1 (configuration not stated),i
Cc1cn2nc(C(=O)N3CCC(NC(=O)c4ccc(F)cc4)CC3)cc2c(=O)[nH]1,i

# Bioassay records from PubChem BioAssay.
